Screens as filed in PubChem BioAssay.
This is one part of a sample in which hits are shown more often than they occur.
aSyn yeast rescue – qHTS of alpha-syn Inhibitors: NCGC Sytravon Library Screen; Potency, µM (doses to about 46.1 µM), hits mostly activators; AID 1347070, 2019; 94,000 compounds, 0.02% hits; S. cerevisiae alpha-synuclein toxicity rescue, BacTiter-Glo growth, 24 h; active means well fitted activation curve with a large enough effect; further: 0% is about no effect
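Growth restoration measured by BacTiter-Glo luminescence after 24 hr at 30 deg C; alpha-synuclein yeast, raffinose-pregrown to mid-log, were added at OD600=0.02 in galactose medium onto pinned compounds.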
* marks the source's active call; other numbers are inactive results; i = inactive. Potency means the concentration at half of the fitted maximal effect.

SMILES	aSyn yeast rescue
O=C(Cc1ccccc1)N(Cc1cccnc1)c1nc2c(Cl)cccc2s1	14.1µM*
Cc1ccn2c(Nc3ccc(C(C)C)cc3)c(-c3cccnc3)nc2c1	i
CCN(C(=O)c1cn(-c2cccc(OC)c2)c(=O)c2ccccc12)c1ccccc1C	i
O=C(C1COc2ccccc2O1)N(Cc1cccnc1)c1nc2c(Cl)cccc2s1 (configuration not stated)	i
COc1cc(-c2nc3cnccn3c2Nc2ccc(C(C)C)cc2)ccc1O	i
COc1cccc(-c2nc(SCC(=O)NCC3CCCO3)c(-c3ccc(Cl)cc3)[nH]2)c1 (configuration not stated)	i
O=S(=O)(c1ccc(F)cc1)N1CCC(n2c(C(F)(F)F)nc3cccnc32)CC1	i
CCC1=Nc2cc(C(=O)NC3CCCC3)ccc2Sc2ccc(Br)cc21	i
O=C(NCc1ccccc1Cl)c1ccc2c(c1)N(Cc1ccccc1)C(=O)c1ccccc1S2	i
CCc1ccc(S(=O)(=O)NCCc2csc3nc(-c4ccccc4)nn23)s1	i
O=C(CSc1nccn1Cc1ccc(F)cc1)Nc1ccc2c(c1)OCCO2	i
O=C(NCCCO)C(=O)NCC(c1ccc2c(c1)OCO2)N1CCOCC1 (configuration not stated)	i
CC1=C(C(=O)Nc2ccc(Cl)cc2)C(C(C)C)n2nc(SCc3ccc(Cl)cc3)nc2N1 (configuration not stated)	i
CCOc1ccc(NC(=O)c2cc(S(=O)(=O)N3CCc4ccccc43)ccc2F)cc1	i
CSc1ccc(CCNC(=O)Cn2nc(C)n3c(cc4sccc43)c2=O)cc1	i
CCOc1ccccc1-n1nnc(-c2nc(-c3ccccc3C)no2)c1C	i
COc1cc(C(=O)Nc2cccc(OCc3cc(=O)n4c(C)csc4n3)c2)cc(OC)c1OC	i
CS(=O)(=O)N1CCCc2cc(C(=O)Nc3cccc(C(F)(F)F)c3)ccc21	i
Cc1ccc2oc(C(=O)N(Cc3ccccc3F)C3CCS(=O)(=O)C3)c(C)c2c1 (configuration not stated)	i
Clc1ccc(-c2noc3ncnc(NCCc4ccccc4)c23)cc1	i
COc1ccc(CNCCC(c2ccc3c(c2)OCO3)c2ccccc2OC)cc1 (configuration not stated)	i
CCc1ccc(-c2nc(CS(=O)CC(=O)NCCc3ccc(C)cc3)c(C)o2)cc1 (configuration not stated)	20µM*
Cc1ccc(CCNC(=O)CS(=O)Cc2nc(-c3ccccc3C)oc2C)cc1 (configuration not stated)	i
CC(C)COc1ccc(C(=O)Nc2onc3c2CCCC3)cc1	i
Cc1ccccc1NC(=O)CSc1nc2nccnc2c(=O)n1CCc1c[nH]c2ccccc12	i
SMILES	aSyn yeast rescue
CN(C1CCCCC1)S(=O)(=O)c1ccc(F)c(C(=O)Nc2ccc(C(F)(F)F)cc2)c1	i
CCc1cccc(NC(=O)c2ccc(CNS(=O)(=O)c3ccc4c(c3)C(C)(C)C(=O)N4C)cc2)c1	i
NS(=O)(=O)c1ccc(CCNC(=O)Cn2c(=O)c3cccn3c3ccc(F)cc32)cc1	i
COc1ccc(CN(C)c2ccc(-c3nc(C)no3)cc2[N+](=O)[O-])cc1	i
COc1ccc(-c2nc3ccc(NS(=O)(=O)c4ccccc4)cc3o2)cc1	i
Cc1nc(S(=O)(=O)N2CCN(c3cccc(Cl)c3)CC2)cn1C	i
Cc1ccc(CCNC(=O)CS(=O)Cc2nc(-c3cccs3)oc2C)cc1 (configuration not stated)	i
NC(=O)c1ccc(NC(=O)C2CCN(S(=O)(=O)Cc3ccccc3)CC2)cc1	i
CCCC(=O)Oc1c(Sc2ccc(Cl)cc2)c(C)nn1-c1ccccc1	i
CCOC(=O)C1CCCN(C(=O)c2ccc3c(c2)sc2nc(-c4cccc(OC)c4)cn23)C1 (configuration not stated)	i
Cc1ccc(-c2c(C)n3c4c(=O)n(C)c(=O)n(C)c4nc3n2CCCO)cc1	i
CC(C)Oc1ccc(C(=O)N(Cc2ccc(N(C)C)cc2)Cc2ccco2)cc1	i
COc1cccc2sc(N(Cc3cccnc3)C(=O)COc3ccccc3)nc12	i
Cc1ccc(CNC(=O)Cn2cc3c(n2)-c2c(oc(C(=O)N4CCOCC4)c2C)CC3)cc1	i
CCc1ccc2oc(-c3ccc(C)c(NC(=O)c4ccc(C#N)cc4F)c3)nc2c1	i
CCCN1CCCc2cc(CN(CCCN3CCOCC3)C(=O)Nc3ccc(Cl)c(Cl)c3)ccc21	i
Cc1ccn2c(Nc3c(C)cccc3C)c(-c3ccc(Cl)s3)nc2c1	i
CCOc1ccccc1CNc1ncnc2c1nc1n2CCCC1	i
O=c1c(S(=O)(=O)c2ccccc2)cn(Cc2ccc(F)cc2)c2cc(N3CCCC3)c(F)cc12	i
Brc1cccc(-c2nnn3c2nc(NCc2ccc4c(c2)OCO4)c2ccccc23)c1	i
O=S(=O)(Nc1ccc2nc(-c3ccc(F)cc3)oc2c1)c1ccccc1	20µM*
COc1cccc(C2C(=O)N(C3CCCCC3)CC(=O)N2Cc2ccc(Cl)cc2)c1 (configuration not stated)	i
CCOc1ccc(C2=C(C(=O)CC)Sc3nncn3N2C(=O)CC)cc1	i
Cc1ccc(C(=O)Nc2ccc3nc(SCC(=O)N4CCCc5ccccc54)sc3c2)cc1	i
Cc1c(CCNC(=O)C(C)(C)C)sc2nc(-c3ccc(F)cc3)nn12	i
SMILES	aSyn yeast rescue
Cc1ccc(O)c(C(CC(=O)NCC2(c3ccccc3)CCCC2)c2ccccc2)c1 (configuration not stated)	i
CC(C)c1ccc(Nc2c(-c3ccccc3O)nc3cnccn23)cc1	22.4µM*
CCCN(CCC)c1nn2c(=O)c(C(=O)NCc3cc(Br)ccc3OC)cnc2s1	i
COc1ccccc1NC(=O)Cn1c(=O)c(CNc2ccccc2)cc2cc(OC)c(OC)cc21	i
O=C(CCCn1c(=O)c2cccn2c2ccccc21)Nc1cccc(Cl)c1	i
COc1ccc(-n2nc(C(=O)NCCc3ccc(OC)c(OC)c3)c3c4ccccc4n(C)c3c2=O)cc1	i
Cc1ccc(S(=O)(=O)Nc2ccc3nc(-c4ccc(F)cc4)oc3c2)cc1	i
O=C(Cn1nc(-c2ccccc2)c2cnc3ccccc3c21)Nc1ccccc1	i
COc1ccc(-c2nn(C)c3sc(C(=O)Nc4cc(OC)c(OC)c(OC)c4)cc23)cc1OC	i
CCN(CC)CCCNC(=O)c1nn(C)c2c1CSc1ccccc1-2	i
COc1ccc(CCNCc2c(C(=O)O)c(C)n(Cc3c(F)cccc3Cl)c2C)cc1OC	i
CCc1ccc(NC(=O)c2cc(S(=O)(=O)NC3CCCC3)ccc2F)cc1	i
CCCc1nn2c(=O)cc(COC(=O)c3cccc(NC(=O)c4ccc(OCC)cc4)c3)nc2s1	i
Cc1ccc(NC(=O)c2cc(S(=O)(=O)N3CCCCCC3)ccc2F)cc1F	i
Cc1ccc(NC(=O)c2cc(S(=O)(=O)NC3CCCCCC3)ccc2F)cc1F	25.1µM*
CC(=O)c1[nH]c(C)c(C(=O)NCc2ccc(Cl)cc2)c1C	i
CC(=O)N1CCc2c(sc3c2c(=O)n(CCc2ccccc2)c(=O)n3Cc2ccc(F)cc2)C1	i
CCOCCCNC(=O)NC(CCC(C)C)c1c(-n2cccc2)sc2c1CCN(C)C2 (configuration not stated)	i
Cc1ccc(-c2noc(CNC(=O)c3ccc(Br)o3)n2)cc1	i
CCCC1=Nc2cc(C(=O)NC3CCCCC3)ccc2Sc2ccc(C)cc21	i
O=C(Nc1ccc(F)cc1C(F)(F)F)C1CCN(c2ncccn2)CC1	i
